# Bioassay records from PubChem.
# Mtb UGM inh: M. tuberculosis UGM enzyme inhibitors, primary screen, biochemical, fluorescence polarization, single point; UDP-galactopyranose mutase (Mycobacterium tuberculosis (strain ATCC 25618 / H37Rv)), …; purified UGM, fluorescence polarization probe displacement; inhibition, % at 10 µM; 0.06% of 320,000 active; in the data active = inhibition above about 10%, passing the limit was not always enough
# Rv3671c inh: Rv3671c serine protease inhibitors, primary screen, biochemical, fluorescence polarization, M. tuberculosis H37Rv. P9WHR9. inhibition, % at 5.96 µM. 0.048% of 320,000 active. AID 2606, 2010; in the data active = inhibition above about 38%;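 also: extracellular domain of Rv3671c used as enzyme; 0% = enzyme with DMSO and 100% = no enzyme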
# RecA intein inh: Mtb RecA intein splicing inhibitors, primary screen, biochemical, fluorescence, HTS; inhibition, % (no concentration beside the values); 0.75% of 290,000 active; AID 2221, 2009; cell-free RecA intein splicing; in the data active = inhibition above about 30%;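 also: 0% = vehicle wells and 100% = reference inhibitor control wells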
# GDH-TPI inh: GDH-TPI coupling enzyme inhibitors, primary screen, artefact control for M. tuberculosis FBA inhibitor project, biochemical, absorbance, full deck; GDH-TPI coupled enzyme counterscreen, NADH absorbance; inhibition, % at 4.8 µM; 1.2% of 360,000 active; in the data active = inhibition above about 30%;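 also: 0% = DMSO wells and 100% = wells lacking the enzyme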
# Mtb betalactam: beta-lactam sensitization of Mtb H37Rv, H37Rv; 0.27% of 330,000 active; AID 434955, 2010; inhibition, % at 25 µM; M. tuberculosis H37Rv growth with meropenem, percent inhibition;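 also: growth measured after seven days incubation then overnight dye step; 0% = bacteria only wells and 100% = bacteria with antibiotic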
# FBA Mtb inh: Mtb FBA enzyme inhibitors, primary screen, biochemical, fluorescence, strain H37Rv; purified M. tuberculosis FBA, fluorescence read-out; Fructose-bisphosphate aldolase (Mycobacterium tuberculosis (strain ATCC 25618 / H37Rv)), …; inhibition, % at 1 µM; 2.3% of 360,000 active; in the data active = inhibition above about 27%;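 also: 0% = vehicle and 100% = reference inhibitor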
# Target sequence (P9WQA3 whole entry, looked up): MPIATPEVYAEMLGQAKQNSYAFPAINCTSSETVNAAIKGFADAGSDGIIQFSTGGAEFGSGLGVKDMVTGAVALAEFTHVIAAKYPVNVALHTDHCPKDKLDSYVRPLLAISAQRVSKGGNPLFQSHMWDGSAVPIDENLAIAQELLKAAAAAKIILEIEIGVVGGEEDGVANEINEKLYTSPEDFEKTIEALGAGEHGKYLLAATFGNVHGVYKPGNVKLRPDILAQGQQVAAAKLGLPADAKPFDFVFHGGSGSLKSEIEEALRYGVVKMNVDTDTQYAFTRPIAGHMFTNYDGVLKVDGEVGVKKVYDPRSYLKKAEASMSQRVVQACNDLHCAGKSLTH
# GFP chromophore: counter-screen: blocks GFP chromophore formation, dose response, counter-screen, biochemical, fluorescence, homogeneous | shares compounds with RecA intein inh | cell-free GFP chromophore formation | EC50, µM | 83% of 2,100 active
# * = called active by the depositor; . = no result shown; + = active, no number. Shown are actives, neighbours in structure and some others; about 4% of the full set was active somewhere. Unless noted, no rule for the calls is given here.
SMILES,Mtb UGM inh,Rv3671c inh,RecA intein inh,GDH-TPI inh,Mtb betalactam,FBA Mtb inh,GFP chromophore
CC(C)n1c(=O)c2ccccc2n1Cc1cn(CCc2c[nH]c3ccccc23)nn1,.,.,.,.,.,5.0,.
O=[N+]([O-])c1ccc2cn(C3OC(CO)C(O)C3O)nc2c1 (stereo unspecified),.,.,.,15.9,.,4.0,.
CC(=O)N(C1CC(C)C(C#N)(C#N)C1(C#N)C#N)N(C)C (stereo unspecified),1.3,1.0,80.8*,1.3,2.0,5.0,18.9*
CCCCN(CC)Cc1c(O)ccc2c3c(c(=O)oc12)CCC3,-0.6,5.3,-61.2,21.9,-6.0,.,.
Cn1c(-c2ccccc2)c(C(=O)CCl)c2ccccc21,.,.,41.9*,12.3,.,0.0,14.2*
CC1=NN(C)C(=O)C1Cc1c(F)cccc1Cl (stereo unspecified),-0.1,6.8,79.7*,-6.3,0.2,-2.2,16.8*
CN(C)C(=O)c1ccc(Cc2cn(C)c3ccccc23)nc1,.,.,.,10.3,.,2.3,.
O=S(=O)(Nc1cccc2ccccc12)c1ccccc1,.,4.3,-0.1,13.9,-1.4,1.3,.
O=C(O)c1sccc1Oc1ccc(NS(=O)(=O)c2ccccc2)cc1,-2.9,2.6,-1.2,7.8,3.9,5.5,.
CC1CCCN(CCOc2ccc3ccccc3c2Br)C1 (stereo unspecified),-1.8,0.3,1.8,-5.6,56.1,1.4,.
O=C1OC(Cc2ccccc2)(c2ccccc2)c2ccccc21 (stereo unspecified),.,.,.,3.1,.,-2.5,.
Cc1[nH]nc2c1C(c1ccsc1C)C(C#N)=C(N)O2 (stereo unspecified),4.1,2.2,47.6*,10.0,-4.7,-5.3,27.8*
CCO/C=C1/C(=O)N(Cc2ccccc2)C(=O)c2ccccc21,-1.5,-104.3,36.3*,-1.1,1.7,2.5,>12
O=C(c1ccc(Cl)cc1)N1CCN(c2ccc(N3CCOCC3)nn2)CC1,.,.,.,3.6,.,20.8,.
COc1ccc(S(=O)(=O)N2CCC(C(=O)NCCC(=O)NCc3cccnc3)CC2)cc1,.,.,.,8.8,.,8.5,.
Cc1nc2ccccc2c2c1C(=O)N(CCC1=CCCCC1)C2=O,.,.,11.6,.,.,.,.
Cn1c(SCC(=O)N2CCCCCC2)nc2c(c1=O)SCC2,-4.2,0.5,-0.1,11.7,-5.6,-2.4,.
Cc1cc(C(=O)Cn2ncc(Cl)c(Cl)c2=O)c(C)n1CC(F)(F)F,-3.1,-3.0,36.1*,7.5,99.8,-0.9,5.97*
Cc1ccc(/C=N/NC(=O)c2ccccc2OCc2cccc(Br)c2)o1,0.7,-7.6,6.0,20.2,-1.6,-1.6,.
Cc1ccc(C(=O)O)cc1NS(=O)(=O)c1ccc2c(c1)oc(=O)n2C,0.3,.,-0.3,6.0,0.5,3.5,.
CN(CCC#N)C(=O)Cn1nc(Cc2ccncc2)c2ccccc2c1=O,1.2,1.7,49.3*,5.3,2.0,0.8,>38
Cn1cnc([N+](=O)[O-])c1S(=O)(=O)c1cccc(Cl)c1,0.6,-4.0,60.6*,1.9,100.3,0.3,26.9*
C/C(CC(=O)N1CCN(C=O)CC1)=N\NC(=O)c1cccc([N+](=O)[O-])c1,0.2,3.1,71.3*,-2.5,2.7,4.2,32.5*
O=C(OCn1ncc(Br)c(Br)c1=O)c1ccccc1Cl,2.6,-9.5,63.9*,6.7,100.3,0.0,1.75*
CN1/C(=C/C(=O)c2nc(S(C)(=O)=O)ncc2Cl)C(C)(C)c2ccccc21,-1.1,-6.3,77.1*,9.2,96.4,-9.3,6.26*
SMILES,Mtb UGM inh,Rv3671c inh,RecA intein inh,GDH-TPI inh,Mtb betalactam,FBA Mtb inh,GFP chromophore
CCOc1cc(/C=C2\C(=O)N(CCC#N)N=C2C)ccc1OCC(N)=O,-0.3,-152.5,88.3*,0.3,-1.2,-6.4,9.29*
CS(=O)(=O)NN1C(=O)c2ccccc2NC1c1ccccc1F (stereo unspecified),-1.8,-1.0,-4.7,-3.6,-1.7,16.1,.
COc1cc(C(=O)CSc2nnc(-c3ccc(O)cc3)n2CC2CCCO2)ccc1NC(C)=O (stereo unspecified),2.0,-5.7,36.2*,6.4,-3.1,-1.2,>38
COCCN(Cc1ccccc1)C(=O)c1ccc(C(=O)c2ccccc2)cc1,1.1,-4.7,.,1.8,11.4,0.1,.
COc1ccc(/C=C/C(=O)c2ccc(O)cc2)cc1COc1ccc(F)cc1,1.5,-72.5,35.7*,18.8,-4.7,-0.8,>38
Cc1ccc(C)c(NC(=O)CCN2CCCCC2)c1,0.8,0.0,.,-5.4,-2.1,-1.0,.
S=c1nc(Cc2ccccc2)[nH]c2ccccc12,1.6,-9.7,-1.0,7.8,-1.1,5.2,.
COc1ccc(Br)cc1[C@H]1[C@H]2C=CC[C@@H](C)[C@@H]2C(=O)N1Cc1ccccc1,.,.,34.1*,0.0,.,-1.7,>38
Cc1cccc(C(=O)N2CCN(c3ccc(N4CCOCC4)nn3)CC2)c1,1.9,12.4,-1.2,0.7,7.2,20.9,.
N#C/C(=C/c1ccncc1)c1nc2ccccc2s1,-2.5,-13.9,73.6*,7.3,-3.1,1.9,21.6*
CN1CCN(C(c2ccc(Br)cc2)c2cc(Cl)c3cccnc3c2O)CC1 (stereo unspecified),0.8,4.8,74.3*,-4.6,14.0,4.1,9.82*
Cc1ccc(S(=O)(=O)NC(=O)Nc2ccc(N(C)C)cc2)cc1,2.2,-29.8,49.1*,0.0,-9.4,0.8,19*
CC1(C(=O)NS(=O)(=O)c2ccccc2Cl)CCN1C(=O)c1ccco1 (stereo unspecified),.,.,.,7.1,.,-0.1,.
CC1(C(=O)Nc2cccc3cccnc23)CCN1Cc1ccc(-c2ccccc2)o1 (stereo unspecified),.,.,.,3.5,.,4.7,.
COc1c(Br)cc(Br)cc1/C=N/NC(=O)c1cccnc1,5.8,.,0.6,24.3,3.9,-1.0,.
Cc1ccc(O)c(C(=O)c2cnn(C(=O)Cc3csc(C)n3)c2)c1,-1.2,3.7,.,12.7,-2.8,5.6,.
O=C(NCC(=O)N1CCN(C(c2ccccc2)c2ccccc2)CC1)c1ccccc1F,5.9,-4.2,5.9,2.2,-3.9,1.5,.
O=C(NC1CCN(Cc2ccccc2)CC1)c1cc(S(=O)(=O)N2CCOCC2)ccc1Cl,.,.,.,0.7,.,-1.5,.
CC(=O)N(C)c1ccc(NC(=S)Nc2cccc3ccccc23)cc1,1.9,11.2,9.8,18.1,4.4,8.7,.
Cc1cc(NC(=O)CSc2nc(-c3ccco3)cc(C(F)(F)F)n2)no1,1.0,5.4,.,24.3,-10.4,3.6,.
Cc1ccc(SCc2ccc(C(=O)NCc3cccnc3)cc2)cc1,-0.9,-8.2,4.6,1.9,2.0,-2.1,.
